G9a inh: blocks human histone lysine methyltransferase G9a. Q96KQ7. G9a H3K9 monomethylation, AlphaScreen, 2 h. Potency, µM (titrated, usually from 102 µM), inactives show at the top dose activity, negative = inhibition, usual class: inhibitors. 8.8% of 350,000 active. AID 504332; also: % is scaled to controls: 0 for no effect and ±100 for the full control effect; nearly all actives have a fitted effect of over 75% in size
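Chemiluminescent proximity detection of H3K9 monomethylation, read after 10 min bead incubation in the dark. Reaction: 20 nM G9a, 500 nM biotin-H3K9 peptide, 20 uM SAM cofactor, 2 h, room temperature, following 15 min enzyme-compound preincubation.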
L3MBTL1 block: L3MBTL1 (human) inhibition; Q9Y468; AlphaScreen L3MBTL1–H3K9me1 peptide binding; Potency, µM (titrated, usually from 57.1 µM), inactives show at the top dose activity, negative = inhibition, most hits filed as inhibitors; 0.66% of 230,000 active; AID 485360; also: % is scaled to controls: 0 for no effect and ±100 for the full control effect; nearly all actives have a fitted effect of over 60% in size
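Read-out is AlphaScreen signal from streptavidin donor and nickel chelate acceptor beads (10 ug/mL final each) bridging L3MBTL1 (50 nM) and biotinylated K9-monomethylated H3(1-15) peptide (75 nM), after 30 min compound exposure at room temperature.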
JMJD2A Tudor inh: blocks the human JMJD2A Tudor domain; AlphaScreen JMJD2A-Tudor / H3K4me3 peptide binding; 4.4% of 390,000 active; Potency, µM (highest dose often 114 µM), for inactives: at the highest dose activity change, negative = inhibition, hits mostly inhibitors; AID 504339; O75164; also: % is scaled to controls: 0 for no effect and ±100 for the full control effect; nearly all actives have a fitted effect of over 50% in size
Sfp PPTase inh: Sfp phosphopantetheinyl transferase inhibition; Biochemical Sfp PPTase activity, qHTS; Potency, µM, without a hit: largest response in the series, negative = inhibition, most hits filed as inhibitors; 3.5% of 310,000 active; AID 1490;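 also: the enzyme is Sfp with the accession as filed and its product quenches rhodamine fluorescence; 0% = enzyme reaction without inhibitor and -100% = no enzyme wells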
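Sfp 15 nM + cpd, 15 min RT; start w/ rhodamine-CoA 5 uM, BHQ-2-YbbR 12.5 uM (final); 50 mM Hepes pH 7.6, 10 mM MgCl2, 0.01% NP-40, 0.01% BSA; read 525/598 nm at 0 and 30 min.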
HP1b chromo inh: inhibitors of HP1-beta chromodomain binding to methylated histone tails | P83916 | AlphaScreen HP1-beta / biotin-H3K9me3 peptide binding | Potency, µM (titrated, usually from 114 µM), without a hit: top-dose activity change, negative = inhibition, most hits filed as inhibitors | 0.56% of 390,000 active; also: nearly all actives have a fitted effect of over 70% in size
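HP1-beta protein (50 nM final) preincubated 30 min at room temperature with biotinylated H3(1-18)K9me3 peptide (50 nM) in PBS pH 7.4, 0.01% Tween-20, then compound added for 30 min. AlphaScreen streptavidin donor/nickel chelate acceptor beads (10 ug/mL final), 30 min dark, luminescence read.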
BAZ2B inh: BAZ2B (human) inhibition; AlphaScreen BAZ2B-H3K14Ac peptide displacement; Potency, µM (titrated, usually from 114 µM), without a hit: at the highest dose activity change, negative = inhibition, actives largely listed as inhibitors; 4.4% of 360,000 active; AID 504333; also: % is scaled to controls: 0 for no effect and ±100 for the full control effect; nearly all actives have a fitted effect of over 60% in size
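AlphaScreen displacement of biotin-H3(5-23)K14Ac peptide (50 nM final) from BAZ2B (50 nM final) in PBS pH 7.4, 0.01% Tween-20; complex preformed 30 min RT, then compounds (top 110 uM) 30 min RT, beads 20 min dark.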
An asterisk follows results filed as active; u = inconclusive; x = not tested or not shown; [ ] = remark or other dose. Most compounds without a hit are left out; they make up all but 12% or so of the library. Calls follow the shape of the dose curve; as a rule, active = well fitted curve in the direction sought with a large enough effect; inconclusive = small, poorly fitted or top-dose-only effect, or another doubt; inactive = no such curve, though single readings can be large; an effect the other way counts as inactive or inconclusive. Potency is read from the fitted curve at half-maximal effect.

SMILES	G9a inh	L3MBTL1 block	JMJD2A Tudor inh	Sfp PPTase inh	HP1b chromo inh	BAZ2B inh
O=C(c1ccccc1)N1N=C(c2ccccc2)CC1c1ccccc1O (centres undefined)	u	-13%	11µM*	10µM*	u	u
COc1ccc(CCNC(=O)CNCC2CCCO2)cc1OC (centres undefined)	8.9µM*	26%	3.5µM*	63µM*	u	u
Cc1ccc(SCc2nc(-c3ccc(C(=O)NCc4ccccc4Cl)cc3)oc2C)cc1	5%[59 µM]	x	3%	x	44%	-6%
COc1ccc(OC)c(C2=NS(=O)(=O)N(C)C(C(=O)Nc3cccc(C(C)=O)c3)=C2)c1	45µM*	x	16µM*	18%	-11%	u
C#CCOCCOCCOCCNc1nc(N2CCN(C(=O)[C@H]([C@@H](C)CC)n3cc([C@@H](N)Cc4ccc(O)cc4)nn3)CC2)nc(N2CCN(C(=O)[C@H](Cc3cc4ccccc4[nH]3)n3cc([C@@H](N)CC(C)C)nn3)CC2)n1	-38%[2.33 µM]	-4%	40µM*	x	-7%	56µM*
Cc1cccc(Nc2nc(C#N)nc(NC3CCCC3)n2)c1	x	x	3%	x	x	x
Cc1ccc(C(=O)Nc2nnc(S(=O)(=O)N3CCCc4ccccc43)s2)cc1	-38%[59 µM]	x	-5%	x	40%	-10%
O=C(N/N=C\c1ccc(-c2ccccc2[N+](=O)[O-])o1)C1COc2ccccc2O1 (centres undefined)	28µM*	-15%	u	2%	-29%	u
CCOc1ccc(NC(=O)CC2Nc3cccc4cccc(c34)NC2=O)cc1 (centres undefined)	u	x	u	x	22%	-29%
COc1ccccc1-n1cc(-c2ccc(Cl)cc2)[nH]c1=O	56µM*	-10%	-22%[57.1 µM]	-4%	-9%	u
Cc1nn(Cc2noc(C(=O)NC(C)c3ccccc3)n2)c(C)c1Br (centres undefined)	2%[59 µM]	x	-18%	x	17%	-2%
COCCN(C(=O)COC(=O)CNC(=O)c1cccs1)c1c(N)n(Cc2ccccc2)c(=O)[nH]c1=O	11µM*	9%	-10%	x	-7%	-1%
CCOc1cc(/C=C2/NC(=O)N(CC(=O)Nc3cccc(C)c3)C2=O)ccc1OCC(N)=O	-17%	-1%	56µM*	-9%	-26%	-17%
Cc1nonc1NC(=O)CSc1ccc(-c2ccccc2)nn1	9%	-5%	-5%	-21%	35%	-2%
COc1ccc2c(c1)C(C)CC(C)(C)N2C(=O)NC1CCCCC1 (centres undefined)	45µM*	-9%	-31%	-1%	-11%	u
O=C(O)CCCC(=O)Nc1ccc(N2CCCC2)cc1	40µM*	u	u	10%	41%	4%
Cc1cnc(CNc2nc(-c3cccc(NS(C)(=O)=O)c3)nc3ccccc23)cn1	7%[0.501 µM]	x	x	10%	x	x
O=C(NNS(=O)(=O)c1ccc(F)cc1)c1ccccc1O	32µM*	-11%	2%	11%	24%	u
COCCN(C(=O)CSc1nnc(-c2ccc(Cl)cc2)o1)c1c(N)n(CC(C)C)c(=O)[nH]c1=O	132%	x	2%	13%	33%	8%
CCC1CCCCN1C(=O)CSc1nc(-c2ccc(OC)cc2)cc(C(F)(F)F)n1 (centres undefined)	26%[59 µM]	x	18%	x	65%	11%[57.1 µM]
O=C1CC(c2cc(F)cc(F)c2)c2cc3c(cc2N1)OCO3 (centres undefined)	-32%[59 µM]	x	-32%	x	-3%	u
Cc1cc(C)c(OCC(=O)N(Cc2ccc(N(C)C)cc2)C2CCS(=O)(=O)C2)c(C)c1 (centres undefined)	x	u	u	19%	-22%	u
O=C(c1ccc(Br)o1)N1CCN(Cc2ccc3c(c2)OCO3)CC1	-18%	-11%	-22%	7%	2%	7%
Cn1c(=O)c(CCc2ccccc2)nc2cncnc21	1%[12.7 µM]	x	x	9%	x	x

Source: PubChem BioAssay (National Center for Advancing Translational Sciences (NCATS))
